HP1b chromo inh – blocks HP1-beta chromodomain binding to methylated histone tails; 390,000 compounds, 0.56% hits; AlphaScreen HP1-beta / biotin-H3K9me3 peptide binding; Potency, µM (titrated, usually from 114 µM), without a hit: at the top dose activity change, negative = inhibition, most hits filed as inhibitors; P83916; also: nearly all actives have a fitted effect of over 70% in size
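Compound inhibition of the preformed complex between 50 nM HP1-beta and 50 nM biotinylated H3K9me3 peptide was read by AlphaScreen. Buffer was PBS pH 7.4 with 0.01% Tween-20. Incubations ran 30 min at room temperature, with 10 ug/mL donor/acceptor beads.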
BAZ2B inh – blocks human BAZ2B; AlphaScreen BAZ2B-H3K14Ac peptide displacement; Potency, µM (highest dose often 114 µM), inactives show at the highest dose activity change, negative = inhibition, hits mostly inhibitors; 360,000 compounds, 4.4% hits; AID 504333; also: % is scaled to controls: 0 for no effect and ±100 for the full control effect; nearly all actives have a fitted effect of over 60% in size
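AlphaScreen displacement of biotin-H3(5-23)K14Ac peptide (50 nM final) from BAZ2B (50 nM final) in PBS pH 7.4, 0.01% Tween-20; complex preformed 30 min RT, then compounds (top 110 uM) 30 min RT, beads 20 min dark.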
JMJD2A Tudor – inhibitors of human JMJD2A Tudor domain; AlphaScreen JMJD2A-Tudor / H3K4me3 peptide binding; 390,000 compounds, 4.4% hits; Potency, µM (doses to about 114 µM), inactives show at the top dose activity change, negative = inhibition, actives largely listed as inhibitors; AID 504339; O75164; also: % is scaled to controls: 0 for no effect and ±100 for the full control effect; nearly all actives have a fitted effect of over 50% in size
L3MBTL1 block – blocks human L3MBTL1 | AlphaScreen L3MBTL1–H3K9me1 peptide binding | Potency, µM (titrated, usually from 57.1 µM), for inactives: at the top dose activity, negative = inhibition, actives largely listed as inhibitors | 230,000 compounds, 0.66% hits; also: % is scaled to controls: 0 for no effect and ±100 for the full control effect; nearly all actives have a fitted effect of over 60% in size
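L3MBTL1 50 nM + b-AHA-H3(1-15)K9me1 75 nM, 30 min RT; compound added, 30 min RT; streptavidin donor/Ni-chelate acceptor beads 10 ug/mL each final, 30 min RT dark; AlphaScreen read.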
G9a block – G9a (human) methyltransferase inhibition | Q96KQ7 | G9a H3K9 monomethylation, AlphaScreen, 2 h | Potency, µM (titrated, usually from 102 µM), without a hit: at the top dose activity, negative = inhibition, usual class: inhibitors | 350,000 compounds, 8.8% hits | AID 504332; also: % is scaled to controls: 0 for no effect and ±100 for the full control effect; nearly all actives have a fitted effect of over 75% in size
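Step 1: enzyme (final 20 nM) with compound, 15 min RT. Step 2: substrate peptide 500 nM and SAM 20 uM, 2 h RT. Step 3: anti-H3K9me1 antibody and AlphaScreen beads, 10 min, then plate read.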
* marks the source's active call; other numbers are inactive results; ? = inconclusive; · = no result given; ! = a repeat was not active; [ ] = dose if it differs, or a comment. Shown are actives, neighbours in structure and some others; about 11% of the full set was active somewhere. Calls follow the shape of the dose curve; as a rule, active = well fitted inhibition curve with a large enough effect; inconclusive = small, poorly fitted or top-dose-only effect; inactive = no such curve, though single readings can be large or run the other way. Potency is read from the fitted curve at half-maximal effect.

SMILES | HP1b chromo inh | BAZ2B inh | JMJD2A Tudor | L3MBTL1 block | G9a block
Cc1ccccc1NC(=O)c1nn(C)c(C(=O)Nc2ccccc2C)c1[N+](=O)[O-] | 25.1% | -4.1% | -18.2% | 6.4% | 6.4%
O=S(=O)(/N=C/c1c(O)ccc2ccccc12)c1cccs1 | · | 9.3% | · | · | 1.41µM*
O=c1[nH]c(=S)[nH]c2nc(-c3cccs3)cc(C(F)(F)F)c12 | 36.4% | -5.9% | -14.9% | · | 79.4µM*
CCN(CC)c1ccc(NC(=O)C2CC(=O)N(Cc3ccccc3)C2)cc1 (stereo unspecified) | ? | 44.7µM* | 56.2µM* | 31.6µM* | 11.2µM*
CC(C)(C)S(=O)(=O)c1cnc(-c2cnccn2)nc1N | 25.8% | 27.3% | -2.7% | · | 19.2%
CCOc1ccc(CC(=O)NCCc2sc3nc(-c4ccc(F)cc4)nn3c2C)cc1 | -3.6% | -2.9% | -10.1% | · | 9.6%[59 µM]
COc1cccc(-c2nc(NC3CCNCC3)c3ccccc3n2)c1 | · | · | · | · | 13.6%[0.501 µM]
O=C(CSc1nnc(SCC(=O)c2ccco2)s1)c1ccco1 | ? | ? | 20µM* | ? | -11.9%[59 µM]
O=C(c1ccc(S(=O)(=O)Nc2ccccc2F)cc1)N1CCN(c2ccccc2O)CC1 | 27.3% | 2.3% | 31.6µM* | -2.6% | ?
Cc1ccc(OCCSc2nnc(-c3ccncc3)n2C)cc1 | 22.2% | -0.1% | -1.5% | 4.0% | 39.8µM*
O=C(Nc1nccs1)C1CC(=O)N(CCc2ccc(F)cc2)C1 (stereo unspecified) | -7.0% | -19.3% | -15.4% | · | ?
COc1cccc(C(=O)Nc2nnc(S(=O)(=O)N3CCCc4ccccc43)s2)c1 | -20.1% | ? | -33.2% | · | ?
COc1ccc(NC(=O)CN2C(=O)COc3ccc(S(=O)(=O)Nc4ccccc4)cc32)cc1OC | -18.9% | -5.2% | -19.9% | · | -5.8%[59 µM]
CCc1ccc(/C=N/n2c(COc3ccccc3)n[nH]c2=S)cc1 | -5.9% | -26.2% | ? | · | 20µM*
CC(C)c1nnc(NC(=O)CCS(=O)(=O)c2nc(-c3cccs3)cc(C(F)(F)F)n2)s1 | 29.6% | 89.1µM* | -23.5% | -9.8% | 1.78µM*
O=C(C1CCCCC1)N(Cc1cccnc1)c1nc2ccc(Cl)cc2s1 | 26.5% | -8.2% | 1.3% | · | 7.7%[59 µM]
COc1ccc(NC(=O)COC(=O)c2ccc(-n3cnnn3)cc2)cc1Cl | 18.8% | 2.9% | -11.0% | 6.4% | 39.8µM*
COc1ccc(/C=N/NC(=O)c2cccnc2)cc1CSc1ccccn1 | -17.2% | -15.1% | -18.9% | -4.0% | ?
CCOc1cc(CNCc2ccccn2)ccc1OCC(=O)NC1CCCCC1 | 1.2% | 79.4µM* | 56.2µM* | · | 2.8%[12.7 µM]
CCc1cccc(CC)c1NC(=O)C(CC)n1nc(C)n2c(cc3cc(C)ccc32)c1=O (stereo unspecified) | 47.3% | -12.9% | 3.0% | · | 11.0%[59 µM]
O=C(Cn1c(/C=C/c2ccccc2)nc2ccccc21)Nc1ccc(F)cc1 | 16.3% | -3.4% | 50.1µM* | 4.5% | 27.7%[59 µM]
COCCN(CC(=O)Nc1cccc(C)c1C)C(=O)C1(c2ccc(Cl)cc2)CCC1 | 60.5% | · | -15.7% | -8.5% | ·
CC(C)(C)C1CCc2c(sc(NC(=O)c3cc(C4CC4)on3)c2C#N)C1 (stereo unspecified) | 11.3% | -2.9% | -22.4% | 2.5% | 79.4µM*
C=CCn1c(NCc2ccc(N(C)C)cc2)nc2ccccc21 | ? | 44.7µM* | ? | -20.0% | ?
CC(C)c1ccc(S(=O)(=O)N2CCN(C(=O)[C@@H]3CCCN3C(=O)c3cccs3)CC2)cc1 | 28.6% | -2.5% | -9.0% | 0.2% | 44.7µM*
SMILES | HP1b chromo inh | BAZ2B inh | JMJD2A Tudor | L3MBTL1 block | G9a block
CC(=O)N1CCc2cc(C(=O)CN3CCN(C(=O)c4ccco4)CC3)ccc21 | 27.1% | -24.0% | -25.4% | 3.5% | 12.6µM*
O=C(CCCn1c(=O)[nH]c2ccccc2c1=O)NCc1ccccc1Cl | -8.0% | -13.1% | -17.0% | · | 11.4%[59 µM]
CS(=O)(=O)c1ccc(C(=O)OCC(=O)N(CCc2ccccc2)Cc2ccccc2)cc1 | 14.3% | 3.5% | 0.0% | -6.5% | -3.8%[0.501 µM]
Cc1ccc2nc(Cl)c3cc(C(=O)NC4CCCCC4)sc3c2c1 | 28.1% | -8.5% | -9.6% | · | 4.6%[59 µM]
CCCCc1ccc(-n2nc3cc(C)c(NC(=O)c4ccc(C#N)cc4F)cc3n2)cc1 | 30.1% | -17.5% | 1.1% | · | ?
COc1cccc(-c2nnc(SCC3CNC(=O)O3)n2-c2ccc(Cl)cc2)c1 (stereo unspecified) | 26.1% | 12.0% | -12.7% | -7.2% | 14.1µM*
CCOC(=O)C1(C)C=C(Nc2cccc(C(=O)O)c2)C(=O)N1c1ccccc1 (stereo unspecified) | 66.0% | 4.9% | -3.1% | · | -2.0%[59 µM]
O=C(CSc1ncn[nH]1)c1ccccc1 | -70.3% | ? | 25.1µM* | -4.0% | 3.16µM*
CCOC(=O)C1CCCN(C(=O)c2ccc(NC(=O)c3nsc4ccccc34)cc2)C1 (stereo unspecified) | 18.0%[57 µM] | -4.1% | -21.4% | · | -35.4%[59 µM]
N#Cc1cc(Cl)c(NCC2CCCO2)cc1C#N (stereo unspecified) | 55.6% | 35.7% | -15.8% | 23.5% | ·
CCC1CCCCN1C(=O)CCS(=O)(=O)c1cc2c(cc1C)NC(=O)CO2 (stereo unspecified) | ? | ? | ? | · | 8.91µM*
Cc1cc(/C=N/NC(=O)c2ccncc2)c(C)n1-c1ccccc1 | 2.4% | ? | -26.8% | -4.5% | ?
C/C(=N\NC(=O)c1ccc(N(C)C)cc1)c1ccc(C)c(C)c1 | 9.2% | -7.5% | -22.3% | -0.4% | 44.7µM*
Cc1ccc(CN(Cc2ccc(C)o2)C(=S)NCC(=O)O)cc1 | 7.9% | 3.9% | -13.8% | 8.5% | ?
Cc1ccc(-c2nc(S(=O)(=O)c3ccc(C)cc3)c(N3CCN(c4ccccc4)CC3)o2)cc1 | 10.5% | ? | ? | · | -15.8%[59 µM]
CN(C)CCOc1ccc2ccccc2c1 | ? | 44.7µM* | 10µM* | -6.5% | 11.2µM*
NC(=O)c1cc[n+](CC2=C(C(=O)O)N3C(=O)[C@@H](NC(=O)C(c4ccccc4)S(=O)(=O)[O-])[C@H]3SC2)cc1 (stereo partly specified) | ? | 2.1% | 1.12µM* | -14.2% | -12.8%
Cc1cc(O)c2c(c1O)C(=O)c1c(O)cc(C)c(O)c1C2=O | · | · | · | · | -34.5%[2.33 µM]
COc1ccc(OCCCC(=O)Nc2nc(C)c(C(C)=O)s2)cc1 | -5.3% | 2.4% | ? | 7.0% | 8.5%[0.501 µM]
S=c1[nH]nc(COc2ccccc2)n1/N=C/c1ccc(Cl)c(Cl)c1 | ? | -14.8% | ? | · | 12.6µM*
CS(=O)(=O)N(Cc1ccccc1)c1ccc(C(=O)Nc2ccc(Cl)cc2)cc1 | 42.1% | 5.0% | -4.9% | · | 7.2%[59 µM]
CC(=O)Oc1cccc(/C=c2\sc3nc(-c4ccco4)nn3c2=O)c1 | 0.1% | -34.7% | 50.1µM* | ? | ?
COc1ccc(C2NCCc3c2[nH]c2ccccc32)cc1COc1ccc(F)cc1 (stereo unspecified) | ? | 35.5µM* | 39.8µM* | -13.6% | ?
Cn1c(SCc2ccccc2)nnc1-c1ccncc1 | 23.3% | -10.7% | -12.5% | 4.1% | ?
COc1ccc(N)c2c1C(=O)c1ccccc1C2=O | 44.7µM* | 31.6µM* | 44.7µM* | -26.3% | 25.1µM*
CCOC(=O)c1cc(S(=O)(=O)Nc2cc(OC)ccc2OC)[nH]n1 | -4.0%[57 µM] | -35.8% | ? | · | 11.2µM*
